ANO1 block: mouse TMEM16A channel inhibition, primary screen | AID 588511 | Q8BHY3 | normalized B-score (activity score, 25-100; higher = stronger inhibition) at 10 µM | HEK293 TMEM16A/YFP iodide influx fluorescence, ionomycin | 310,000 tested, 1.2% active;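 active = ratio plate-corrected score three or more library SD toward inhibition, starting fluorescence score within five deviations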;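 also: score derived from kinetic fluorescence span divided by baseline fluorescence per well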
Target sequence (Q8BHY3 whole entry, looked up): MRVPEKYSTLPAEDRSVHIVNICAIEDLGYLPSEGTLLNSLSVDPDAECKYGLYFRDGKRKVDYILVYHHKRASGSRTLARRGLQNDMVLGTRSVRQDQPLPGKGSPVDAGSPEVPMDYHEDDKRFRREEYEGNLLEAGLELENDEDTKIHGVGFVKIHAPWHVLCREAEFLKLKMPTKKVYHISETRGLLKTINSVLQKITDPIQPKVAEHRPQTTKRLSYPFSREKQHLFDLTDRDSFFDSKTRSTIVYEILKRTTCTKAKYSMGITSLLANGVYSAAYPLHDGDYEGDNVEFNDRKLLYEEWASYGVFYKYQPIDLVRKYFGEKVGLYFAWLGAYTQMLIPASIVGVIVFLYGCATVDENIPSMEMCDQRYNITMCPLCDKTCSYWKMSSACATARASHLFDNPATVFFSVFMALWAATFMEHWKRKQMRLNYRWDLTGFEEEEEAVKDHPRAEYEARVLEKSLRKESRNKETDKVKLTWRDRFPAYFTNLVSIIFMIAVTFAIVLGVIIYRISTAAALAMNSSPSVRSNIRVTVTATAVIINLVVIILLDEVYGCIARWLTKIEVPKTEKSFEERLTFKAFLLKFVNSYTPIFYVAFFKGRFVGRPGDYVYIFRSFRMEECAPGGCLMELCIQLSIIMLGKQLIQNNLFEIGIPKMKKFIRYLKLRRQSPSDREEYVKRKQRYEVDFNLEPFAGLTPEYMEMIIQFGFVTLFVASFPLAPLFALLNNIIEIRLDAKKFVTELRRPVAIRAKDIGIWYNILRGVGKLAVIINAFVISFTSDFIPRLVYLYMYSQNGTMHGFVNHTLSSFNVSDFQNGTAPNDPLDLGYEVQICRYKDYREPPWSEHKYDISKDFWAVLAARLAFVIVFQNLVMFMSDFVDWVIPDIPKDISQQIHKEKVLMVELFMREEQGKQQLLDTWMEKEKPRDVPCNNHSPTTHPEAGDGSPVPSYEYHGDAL
TMEM16A act: activators or potentiators of mouse TMEM16A chloride channel. Q8BHY3. HEK293 TMEM16A/YFP-H148Q/I152L, iodide quench fluorescence; active compounds read low. B-score at 10 µM. 340,000 tested, 0.3% active;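 active = fluorescence-ratio B-score plate-corrected deviation score at least 3 library SD below zero, with starting fluorescence score within 5 deviations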;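 also: channel opened by trigger with iodide after compound preincubation; score built on the fluorescence ratio of max minus min over baseline; more negative score means more quench and so TMEM16A activation or potentiation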
CRFBP-R2 agonist: agonists of human CRF-binding protein/CRF-R2 receptor complex; HEK293 CRF-R2/CRF-BP, calcium dye fluorescence (FLIPR); percent of saturating CRF peptide response; activation, % at 13.2 µM; 350,000 tested, 0.46% active;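 active = activation of at least 50%, plus an integration ratio under a set limit after plate pattern correction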
NR3A LBD binder: NR3A (human) ligand-binding domain modulation. NR3A LBD differential scanning fluorimetry, Tm shift; 0% = protein alone, 100% = glycine-bound protein. Tm shift relative to glycine control, % at 25 µM. 340,000 tested, 2.5% active;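 active = melting temperature shift of at least 10% of the positive control shift, at one fixed dose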
MPTP inh: blocks calcium-induced mitochondrial swelling. isolated mouse mitochondria, Ca2+ swelling absorbance, 30 min. inhibition, % at 10 µM. 360,000 tested, 1.4% active;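 active = inhibition of 50% or more, scaled per plate between neutral and stimulator controls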
CRFR2-BP antag: blocks CRF-induced signaling of the CRF-BP/CRF-R2 complex; HEK293 CRF-R2/CRF-BP, CRF-induced calcium fluorescence; inhibition, % at 11.8 µM; 350,000 tested, 0.59% active; AID 588475;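 active = inhibition of the ligand-induced calcium signal above about 50% at the single tested concentration, limit read from the data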
MPTP counter: mitochondrial membrane potential, counter-screen; shares compounds with MPTP inh; isolated mitochondria, Rhodamine 123 fluorescence; inhibition, % at 10 µM; 5,000 tested, 78% active; AID 624504; in the data active = inhibition above about 22%
MPTP swell DR: MPTP inhibition, dose response swelling confirmation; AID 651561; 780 tested, 58% active; shares compounds with MPTP inh; IC50, µM; isolated mitochondria swelling, absorbance; in the data active = IC50 below about 20 µM
MPTP counter DR: active in counter-screen for permeability transition pore inhibitors; shares compounds with MPTP inh; isolated mitochondria counterscreen, fluorescence read-out; IC50, µM; 780 tested, 49% active; AID 651564; in the data active = IC50 below about 80 µM
Numbers stand for hits; – = inactive; · = not tested or not shown; ! = not active in a repeat. In the library only some 5.1% were active in any assay of this set; here they are far more common.

SMILES | ANO1 block | TMEM16A act | CRFBP-R2 agonist | NR3A LBD binder | MPTP inh | CRFR2-BP antag | MPTP counter | others
N=c1sccn1CC(=O)Nc1cccc(Oc2ccccc2)c1 | – | – | – | – | 92 | – | – | MPTP swell DR=4.9;MPTP counter DR=–
O=C(Nc1ccc([N+](=O)[O-])cc1)Nc1ccon1 | – | – | – | – | 58 | – | 99
CS(=O)(=O)Nc1cccc(-c2cnc3ccccc3n2)c1 | – | – | – | – | – | – | ·
CCN1CCC(CNCc2cn(-c3ccc(OC)cc3)nc2-c2ccccc2Cl)C1 (stereo unspecified) | – | – | – | – | 84 | – | – | MPTP swell DR=9.1;MPTP counter DR=–
O=C(NCCNC(=O)c1cc(OCC(F)(F)F)ccc1OCC(F)(F)F)Nc1ccc(OC(F)(F)F)cc1 | – | – | – | – | 80 | – | 84
COc1cc(CNCCO)cc(Cl)c1OCc1ccc(Cl)cc1Cl | – | – | – | – | 96.9 | – | –
CCCOc1cc(N(CC)CC)ccc1/C=C(/C#N)c1nc2ccc(C)cc2[nH]1 | – | – | 107 | – | 78 | – | 57
CC(C)C(Cl)=NOC(=O)Nc1ccc(F)cc1 | · | – | – | – | – | – | ·
COc1ccc(C2SCC(=O)N2CCc2ccc(OC)c(OC)c2)cc1 (stereo unspecified) | – | – | – | – | 70.6 | – | 33.3
COc1cc(/C=C2/C(=O)N(c3ccc(C)c(C)c3)N=C2C)cc([N+](=O)[O-])c1O | – | – | – | – | – | – | ·
Cc1cc(Cl)cc(Cl)c1CNc1c([N+](=O)[O-])c(=O)oc2ccccc12 | – | – | – | – | 90 | – | 96
CCOC(=O)N1CCN(S(=O)(=O)c2ccc(C(=O)Nc3nc4ccc(F)cc4s3)cc2)CC1 | – | – | – | – | 62 | – | – | MPTP swell DR=–;MPTP counter DR=6.3
CCOC(=O)Cc1csc(NC(=O)Nc2cccc(Cl)c2)n1 | – | – | – | – | 73.1 | – | 86.3
COc1ccc(/C=C(\C#N)c2nc3ccccc3[nH]2)cc1O | · | – | – | – | – | – | ·
O=C(c1cc2sccc2n1Cc1ccc(F)cc1)N1CCN(c2nc3ccccc3s2)CC1 | – | – | – | – | 90 | – | 103
O=C1/C(=C/c2ccc(O)cc2)SC(=S)N1CC1CCCO1 (stereo unspecified) | – | -5.1 | – | – | 60 | – | 70
S=C(Nc1ccc(Oc2ccccc2)cc1)NC1CCCCC1 | – | – | – | – | 80 | – | 95
CCOC(=O)C(Cc1ccc(OC)c([N+](=O)[O-])c1)NC(=O)CCC(=O)Nc1ccc(OC)cc1 (stereo unspecified) | – | – | – | – | – | – | ·
Cc1cccc(NC(=O)c2c(O)c3ccccc3[nH]c2=O)c1 | – | – | – | – | – | – | ·
CCCNC(=S)N1CCN(c2nc(-c3ccc(C)cc3)cs2)CC1 | – | – | – | 12 | 99 | – | 81
Cc1ccc(S(=O)(=O)Nc2ccccc2C(=O)OC(C)C(=O)Nc2ccc3ccccc3c2)cc1[N+](=O)[O-] (stereo unspecified) | – | – | – | – | – | – | ·
CCNC(=S)Nc1ccc(Cl)c([N+](=O)[O-])c1 | – | – | – | – | 96 | – | 90
Cc1ccc(C2C(C#N)=C(N)SC(N)=C2C#N)c(C)c1 | – | – | 133 | – | 53 | – | 64
Cn1cc(NC(=O)Nc2ccc(C(F)(F)F)cc2)c(C(F)(F)F)n1 | – | – | – | – | 66.1 | – | 85.8
COc1cc(NC(=O)CSc2ncnc3sc4c(c23)CCCC4)c(C(=O)O)cc1OC | – | – | – | – | – | – | ·
SMILES | ANO1 block | TMEM16A act | CRFBP-R2 agonist | NR3A LBD binder | MPTP inh | CRFR2-BP antag | MPTP counter | others
CC1CCCCC1NC(=O)CNC(=O)c1cccs1 (stereo unspecified) | – | – | – | – | – | – | ·
O=C(Nc1ccccc1)Nc1ccc(Cl)c([N+](=O)[O-])c1 | 100 | – | – | 23 | 101 | – | 99
C[C@H]1CN([C@@H](C)CO)C(=O)c2cccc(NC(=O)c3cnccn3)c2O[C@@H]1CN(C)S(=O)(=O)c1ccc(F)cc1 | · | – | – | – | – | – | ·
COc1ccc(-c2csc(NC(=S)NC(=O)c3ccc(S(=O)(=O)N(C)C)cc3)n2)cc1OC | – | – | – | – | – | – | ·
COc1cccc(/C=N/Nc2nnc3c(n2)[nH]c2ccccc23)c1OC | – | – | – | – | – | – | ·
Cc1cccc2sc(NC(=O)C3CCN(S(=O)(=O)c4cc([N+](=O)[O-])ccc4Cl)CC3)nc12 | – | – | – | – | 99.5 | – | 74.6
CCCCn1c(N)c(N(Cc2ccccc2OC)C(=O)CSCC(=O)Nc2cccc(C)c2)c(=O)[nH]c1=O | – | – | – | – | – | – | ·
C[N+]1(CN2C(=O)C3C4C=CC(C4)C3C2=O)CCCCC1 (stereo unspecified) | – | – | – | – | – | – | ·
O=C(NNc1nc2c(F)cccc2s1)c1ccc(F)cc1 | – | – | – | – | 66 | – | 90
O=C(Nc1nc(=S)ss1)c1ccc(Cl)cc1Cl | 100 | – | – | – | 87.6 | – | 63.9
COCCCC/C(=N\OCCN)c1ccc(C(F)(F)F)cc1 | – | – | – | – | 81.9! | – | – | MPTP swell DR=13.1;MPTP counter DR=–
CS(=O)(=O)C1=NSC2=NC(=O)/C(=C\c3cccn3-c3ccc(Cl)cc3)C(=N)N21 | – | – | – | 19 | 96 | 57 | 61
O=C(CSc1nc2ccccc2c(=O)n1-c1ccc(F)cc1)Nc1ccc(Cl)c(S(=O)(=O)N2CCOCC2)c1 | – | – | – | – | – | – | ·
Cc1ccc(NC(=O)Cn2ccc(=O)[nH]c2=O)cc1 | – | – | – | – | – | – | ·
O=C(COC(=O)Cc1ccc(Cl)cc1)Nc1ccccc1-c1ccccc1 | – | – | – | – | – | – | ·
S=C(NCc1ccc(Cl)cc1)Nc1ccccc1 | – | – | – | – | 65.0 | – | 92.6
CCCOc1ccc(Br)cc1CSC(=N)N | 25 | – | – | – | 96.8 | – | 91.5
Cc1ccc(NC(=S)NCc2ccccc2)cc1S(=O)(=O)N1CCCCC1 | – | – | – | – | 75.1 | – | 75.2
CCCCc1c(Cc2ccccc2)ncn1CCc1ccccc1OC | · | · | · | · | 85 | · | 114
CC(=O)c1ccc(N2CCN(C(=S)NCCCN(C)C)CC2)cc1 | – | – | – | – | – | – | ·
Clc1ccc(-c2csc(=Nc3cccnc3)n2CCCn2ccnc2)cc1Cl | – | – | – | – | – | – | ·

Screens deposited in PubChem BioAssay by several laboratories.
